Test results taken from the supplement of paper PMC9433436.
± gives the standard deviation of the averaged measurements. Whole data set: some 4,100 sequences, median “relative kcat/Km (krel) vs genomic leader AAAGAU” near 1.7, cut for the highest 2% near 6.5. The full list was thinned out, with the highest values kept by preference.

Molecular target: T1, E. coli RNase P holoenzyme (M1 P RNA + rnpA protein) (UniProt P0A7Y8)
T1 sequence: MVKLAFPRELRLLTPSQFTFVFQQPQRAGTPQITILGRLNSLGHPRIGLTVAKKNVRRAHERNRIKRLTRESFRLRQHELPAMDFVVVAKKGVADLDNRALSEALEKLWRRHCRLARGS
Assay: relative kcat/Km (krel) vs genomic leader AAAGAU (relative (reference leader = 1)); higher = faster RNase P cleavage
Experimental: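 HTS-Kin: a pool of ptRNA-Met (21C construct) with all 4096 combinations of 5' leader nucleotides N(-6) to N(-1) was processed in vitro by E. coli RNase P (P RNA + rnpA/C5 protein) under multiple-turnover conditions at 37 C, pH 8, 17.5 mM MgCl2. Residual substrate was Illumina-sequenced at several fractions reacted, and relative kcat/Km (krel) was computed by internal competition kinetics, calibrated to the genomic leader (AAAGAU = 1). The listed hexamer is the varied N(-6)..N(-1) leader (DNA letters), and it sits between a fixed 5' stem-loop flank (GCAUGCACGAAAGUGCGUGCUAUGAA) and the mature tRNA-Met starting GGCUACGUAGCUCAGUUGG. Two technical replicates are averaged.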

[1] = fraction of substrate reacted: ~13-16% (15.68% repeat 1, 13.17% repeat 2)
[2] = fraction of substrate reacted: ~26-29% (28.66% repeat 1, 26.4% repeat 2)
[3] = fraction of substrate reacted: ~9-10% (9.79% repeat 1, 9.1% repeat 2)

Row | Sequence | relative kcat/Km [1] | relative kcat/Km [2] | relative kcat/Km [3]
1 | CCTACA | 1.82 ± 0.36 | 1.9 ± 0.68 | 2.23 ± 1.1
2 | TCCTCC | 4.58 ± 1.2 | 6.57 ± 2.7 | 3.65 ± 1.8
3 | TAAGGC |  | 2.44 ± 2.2 | 1.46 ± 0.72
4 | CCCTTG |  | 1.42 ± 0.67 | 
5 | AAAATC | 1.14 ± 0.28 | 1.37 ± 0.15 | 2.07 ± 0.94
6 | GACATT | 4.33 ± 1.3 | 6.4 ± 3.1 | 3.42 ± 0.26
7 | CACGAA | 6 ± 1.6 | 7.87 ± 2.6 | 4.26 ± 1.8
8 | TGTTAG | 2.36 ± 0.065 | 4.6 ± 1.1 | 2.17 ± 1.1
9 | GAAGGC |  |  | 1.24 ± 0.64
10 | TAGTAT | 4.14 ± 0.84 | 6.5 ± 3.2 | 3.26 ± 0.97
11 | AACTCC | 3.3 ± 0.49 | 4.38 ± 1.3 | 3 ± 2.2
12 | CCTTTC | 2.39 ± 0.27 | 3.08 ± 0.83 | 2.13 ± 0.9
13 | CACGAT | 2.22 ± 0.33 | 3.42 ± 1.1 | 1.78 ± 0.53
14 | GGCGAA | 2.86 ± 0.39 | 3.85 ± 1.4 | 2.38 ± 1.1
15 | TCGTAC | 5.11 ± 1.9 | 7.91 ± 3.5 | 4.21 ± 1.1
16 | ATAAGA | 2.23 ± 0.39 | 3.63 ± 1.3 | 1.69 ± 0.23
17 | CACAAA | 4.93 ± 1.2 | 6.59 ± 2.9 | 3.35 ± 0.11
18 | TAACAG | 1.33 ± 0.61 | 2.19 ± 0.52 | 
19 | ACCTGC | 3.61 ± 2.3 | 5.37 ± 2.5 | 3.58 ± 3.5
20 | CAAGCT | 0.905 ± 0.4 | 1.37 ± 0.37 | 1.48 ± 1.3
21 | CAGTCA | 1.64 ± 1.4 | 2.56 ± 1.5 | 1.56 ± 0.78
22 | GTCTAA | 7.55 ± 1.7 | 10.1 ± 4.8 | 4.58 ± 0.43
23 | ATCCCC | 3.13 ± 0.35 | 4.59 ± 2.2 | 2.42 ± 0.41
24 | GGTCTT | 1.32 ± 0.41 | 1.72 ± 0.37 | 
25 | ACGCGA | 1.29 ± 0.1 | 2.07 ± 0.28 | 2.19 ± 0.79

Row | Sequence | relative kcat/Km [1] | relative kcat/Km [2] | relative kcat/Km [3]
26 | GAAGAA | 2.71 ± 0.3 | 2.76 ± 0.48 | 2.23 ± 0.43
27 | AGTGTT |  | 1.34 ± 0.99 | 0.435 ± 0.024
28 | TTTTCC | 2.75 ± 0.3 | 3.22 ± 0.98 | 2.77 ± 1.4
29 | CACAGA | 4.77 ± 2 | 7.2 ± 2.4 | 3.95 ± 0.46
30 | TGAGGA |  | 1.42 ± 0.78 | 0.562 ± 0.032
31 | AACACT | 2.41 ± 0.39 | 3.76 ± 0.87 | 1.88 ± 1.1
32 | ACCCAT | 2.95 ± 0.91 | 5.63 ± 2.4 | 2.43 ± 0.83
33 | GTCTCC | 6.15 ± 0.65 | 8.17 ± 3.2 | 4.62 ± 1.7
34 | TTCCAC | 6.51 ± 1.3 | 9.46 ± 4.2 | 5.3 ± 2
35 | CGCTAG | 2.43 ± 1 | 3.4 ± 0.31 | 2.34 ± 1.3
36 | AGTCAG | 1.91 ± 0.42 | 3.69 ± 0.62 | 2.12 ± 2
37 | CGGGCA | 0.965 ± 0.75 | 0.825 ± 0.17 | 1.28 ± 0.55
38 | TACTTA | 4.1 ± 0.88 | 5.63 ± 2.6 | 3.1 ± 0.66
39 | TTTTAT | 5.6 ± 0.89 | 8.5 ± 3.9 | 4.55 ± 1.4
40 | GTAGCC | 1.48 ± 0.66 | 2.13 ± 0.51 | 1.99 ± 0.12
41 | TCCTCA | 4.2 ± 0.86 | 6.64 ± 2.4 | 3.22 ± 0.45
42 | GTTTAC | 4.65 ± 0.88 | 7.14 ± 3 | 3.75 ± 0.76
43 | TACAGC | 4.94 ± 0.45 | 6.84 ± 2.6 | 3.82 ± 2
44 | GACTAG | 2.58 ± 0.6 | 4.67 ± 1.3 | 1.77 ± 1.4
45 | GGCGCT | 0.701 ± 0.31 | 1.43 ± 0.38 | 1.32 ± 0.23
46 | GTCTTC | 5.61 ± 1.7 | 8.18 ± 3.4 | 4.4 ± 1.6
47 | TACGCC | 5.35 ± 1.7 | 7.66 ± 3.3 | 3.64 ± 0.043
48 | GTCATT | 5.21 ± 2 | 8.08 ± 4 | 4.45 ± 1.6
49 | GCCTCA | 4.02 ± 0.47 | 5.77 ± 2.1 | 3.93 ± 1.6
50 | ACAGAT | 1.48 ± 0.42 | 1.88 ± 0.26 | 0.729 ± 0.034

Row | Sequence | relative kcat/Km [1] | relative kcat/Km [2] | relative kcat/Km [3]
51 | AGCTTT | 2.71 ± 0.49 | 4.09 ± 1.6 | 2.79 ± 1.2
52 | TGTCGC | 2.92 ± 1.1 | 5.09 ± 2.2 | 1.87 ± 0.089
53 | CACCTG |  | 0.873 ± 0.43 | 
54 | ATTTAA | 4.39 ± 0.62 | 5.24 ± 1.9 | 3.55 ± 1.8
55 | AGAAAA | 2.65 ± 0.37 | 3.92 ± 1.1 | 3.05 ± 0.94
56 | CTCTCC | 4.91 ± 0.6 | 6.17 ± 2.2 | 3.04 ± 0.91
57 | CCGTAT | 4.32 ± 0.66 | 5.94 ± 2.6 | 3.19 ± 0.25
58 | CCAGCA | 0.452 ± 0.45 | 0.927 ± 0.46 | 1.37 ± 0.54
59 | TACGCG | 1.66 ± 0.44 | 3.13 ± 0.89 | 1.87 ± 1.1
60 | AGTCAT | 5 ± 1.1 | 6.79 ± 3.2 | 3.31 ± 1.6
61 | CGCCAT | 4.6 ± 1.3 | 6.07 ± 2.5 | 3 ± 0.35
62 | GACAGC | 4.06 ± 0.54 | 5.59 ± 1.6 | 3.44 ± 1
63 | CGGATT |  | 0.799 ± 0.34 | 
64 | TTGTAG | 1.92 ± 0.36 | 3.78 ± 0.77 | 2.4 ± 1.1
65 | CTCTTG | 1.64 ± 0.35 | 3.11 ± 0.5 | 2.31 ± 1.9
66 | GTGCAC | 1.29 ± 0.18 | 1.98 ± 0.6 | 1.19 ± 0.29
67 | TAAGCC | 2.16 ± 0.87 | 1.67 ± 0.62 | 2.57 ± 0.66
68 | TGATAT | 3.77 ± 0.75 | 6.11 ± 3.1 | 1.84 ± 0.025
69 | GGCATT | 2.15 ± 0.27 | 3.37 ± 1.4 | 1.85 ± 0.77
70 | CCTCCC | 1.06 ± 0.17 | 1.57 ± 0.17 | 0.874 ± 0.5
71 | CCCCAT | 3.312 ± 0.011 | 4.95 ± 1.3 | 1.7 ± 1.5
72 | CTAGAT | 1.15 ± 0.17 | 1.83 ± 0.17 | 
73 | AATCAC | 2.63 ± 0.078 | 4.12 ± 1.3 | 2.09 ± 1.1
74 | TTAGAA | 2.61 ± 0.03 | 3.57 ± 1.4 | 2.72 ± 1.5
75 | TTTGCC | 1.79 ± 0.37 | 2.42 ± 0.16 | 1.81 ± 0.95

Row | Sequence | relative kcat/Km [1] | relative kcat/Km [2] | relative kcat/Km [3]
76 | AACAAC | 3.22 ± 0.17 | 4.45 ± 1.8 | 2.99 ± 0.85
77 | AGCACG |  | 1.13 ± 0.11 | 
78 | GCCTTT | 3.71 ± 0.066 | 5.06 ± 1.7 | 3.36 ± 1.7
79 | AACCCG |  | 0.785 ± 0.38 | 
80 | GCCAAT | 2.75 ± 1.7 | 4.52 ± 2.3 | 3.15 ± 0.068
81 | ATTACA | 2.08 ± 0.14 | 2.94 ± 1.2 | 2.55 ± 1.5
82 | TCCTGC | 5.78 ± 1.5 | 7.5 ± 3.9 | 4.64 ± 1.6
83 | GTCATC | 5.36 ± 1.2 | 8.03 ± 3.5 | 4.03 ± 1.8
84 | TGCTGC | 1.51 ± 1.2 | 2.71 ± 1 | 1.63 ± 0.12
85 | CCTCAC | 3.07 ± 0.55 | 4.22 ± 1.2 | 2.54 ± 0.75
86 | TACTTG | 0.792 ± 0.45 | 2.68 ± 1.1 | 
87 | TTAACT | 1.54 ± 0.2 | 2.03 ± 0.47 | 1.58 ± 0.78
88 | CTCGCC | 5.23 ± 1.7 | 7.26 ± 2.8 | 4.36 ± 1.6
89 | TGTCAT | 4.28 ± 1.1 | 6.84 ± 3.2 | 3.5 ± 1.3
90 | GATTGG |  | 0.409 ± 0.2 | 
91 | GTTTGC | 3.18 ± 0.81 | 5.13 ± 1.9 | 2.91 ± 0.62
92 | TGAGAC | 2.56 ± 0.093 | 4.48 ± 1.3 | 2.71 ± 1.3
93 | GCCTAA | 3.94 ± 0.16 | 7.08 ± 2.8 | 2.35 ± 0.18
94 | ATCTAC | 6.58 ± 2 | 9.08 ± 4.5 | 4.97 ± 1.4
95 | CGCTGA | 2.02 ± 1 | 3.55 ± 0.89 | 1.89 ± 0.05
96 | CCACCG |  | 1.08 ± 0.58 | 
97 | ATCTCC | 4.83 ± 1.4 | 6.39 ± 2.9 | 3.67 ± 0.85
